In the library only some 7.5% were active in any assay of this set; here they are far more common.
FLuc modulator: inhibits or activates purified firefly luciferase, miR-21 counter-screen; P08659; purified FLuc, Km substrates, luminescence inhibition; Potency, µM (doses to about 57.5 µM), inactives show at the top dose activity change, negative = inhibition, most hits filed as inhibitors; hit rate 6.9% among 360,000;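 also: plate controls were vehicle for no effect and reference inhibitor for full effect; nearly all actives have a fitted effect of over 55% in size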
Target sequence (P08659 whole entry, looked up): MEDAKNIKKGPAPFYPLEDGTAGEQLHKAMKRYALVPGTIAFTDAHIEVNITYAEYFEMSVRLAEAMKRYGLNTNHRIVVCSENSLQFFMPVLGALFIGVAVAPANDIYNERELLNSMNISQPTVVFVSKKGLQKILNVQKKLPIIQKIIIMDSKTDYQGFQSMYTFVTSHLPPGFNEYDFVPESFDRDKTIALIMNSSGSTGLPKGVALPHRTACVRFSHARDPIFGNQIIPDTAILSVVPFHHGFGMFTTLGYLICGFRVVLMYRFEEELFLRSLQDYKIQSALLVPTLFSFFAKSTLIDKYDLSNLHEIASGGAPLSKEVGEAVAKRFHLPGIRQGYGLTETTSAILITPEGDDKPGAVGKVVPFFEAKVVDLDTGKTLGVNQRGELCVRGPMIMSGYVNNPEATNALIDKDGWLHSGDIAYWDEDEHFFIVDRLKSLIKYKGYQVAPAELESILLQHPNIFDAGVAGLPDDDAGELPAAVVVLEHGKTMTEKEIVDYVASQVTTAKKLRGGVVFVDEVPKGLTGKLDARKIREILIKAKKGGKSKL
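Purified P. pyralis luciferase, 10 nM final, with Km-level 10 uM D-luciferin and 10 uM ATP in 50 mM Tris acetate pH 7.5, 10 mM Mg acetate, 0.01% Tween-20, 0.05% BSA; 6-point qHTS titration about 60 µM downward; luminescence read.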
SMN2 splice enh: increases expression of the SMN2 splice variant. hit rate 2.8% among 210,000. AID 1458. Potency, µM (series often up to 46.1 µM), without a hit: top-dose activity change, positive = activation, most hits filed as activators. HEK293 SMN2-luciferase splicing reporter, luminescence, 30-36 h; also: % of control where 0% means no effect; nearly all actives have a fitted effect of over 55% in size
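qHTS luciferase splicing reporter: luminescence rises when SMN2 exon 7 is included in transfected HEK293 cells. Compound exposure lasted 30-36 h at 37C, with 4.5 mM final sodium butyrate as control, followed by a ONE-Glo read.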
KinaseGlo FLuc: blocks Kinase-Glo luciferase, a counter-screen artifact. Kinase-Glo luciferase, ATP luminescence, 8 min. Potency, µM (doses to about 38.3 µM), for the others: top-dose activity change, negative = inhibition, actives largely listed as inhibitors. hit rate 0.28% among 200,000. AID 1379. Q27757; also: % is scaled to controls: 0 for no effect and ±100 for the full control effect; nearly all actives have a fitted effect of over 60% in size
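Luminescence was the read-out, taken after 8-minute incubation at ambient temperature. Luciferase turned over luciferin with 10 uM ATP in imidazole pH 7.2 buffer containing KCl, MgCl2, Tween 20 and BSA.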
ELG1 genotoxic: inducers of genotoxicity in HEK293T ELG1-luciferase cells; HEK293T ELG1-luciferase reporter, luminescence, 16 h; Potency, µM (titrated, usually from 46 µM), for the others: top-dose activity change, positive = activation, hits mostly activators; hit rate 1.3% among 330,000; also: % of control where 0% means no effect; nearly all actives have a fitted effect of over 60% in size
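ELG1-luciferase HEK293T cells, 2,000/well; compound pinned in; 16 hr, 37 °C, 5% CO2; ONE-Glo, 30 min RT; luminescence on CCD imager.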
NPC1 prom act: activators of NPC1 promoter. Potency, µM (highest dose often 9.22 µM), for the others: at the highest dose activation, hits mostly activators. hit rate 2.4% among 320,000. Huh7 NPC1 promoter luciferase reporter, 24 h. AID 485313; also: % of control where 0% means no effect; nearly all actives have a fitted effect of over 60% in size
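Cells: Huh7 expressing luciferase under the NPC1 promoter, 1500/well. Seeded 2 h, compound added, incubated 24 h at 37 °C. Luciferase reagent, 10 min ambient, then luminescence.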
Rab9 prom act: activators of Rab9 promoter | AID 485297 | Potency, µM (top dose mostly 9.22 µM), for the others: at the highest dose activation, negative = inhibition, usual class: activators | Huh7 Rab9 promoter-luciferase reporter, luminescence, 24 h | hit rate 2.8% among 320,000; also: % of control where 0% means no effect; nearly all actives have a fitted effect of over 60% in size
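Measured in stably transfected Huh7 cells bearing a Rab9 promoter–luciferase construct: 24 h compound treatment at 37 °C, followed by luminescence detection.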
An asterisk follows results filed as active; ? = inconclusive; . = no result shown; [ ] = dose if it differs, or a comment. Calls follow the shape of the dose curve; as a rule, active = well fitted curve in the direction sought with a large enough effect; inconclusive = small, poorly fitted or top-dose-only effect, or another doubt; inactive = no such curve, though single readings can be large; an effect the other way counts as inactive or inconclusive. Potency is read from the fitted curve at half-maximal effect.

SMILES	FLuc modulator	SMN2 splice enh	KinaseGlo FLuc	ELG1 genotoxic	NPC1 prom act	Rab9 prom act
Cc1cc(C)nc(NC(=O)/C=C/c2ccccc2Cl)n1	?	?	-16%	11%	28%	?
CCOC(=O)CNC(=O)CSc1nnc(NC(=O)c2ccc(C)cc2)s1	0.6µM*	5µM*	-7%	?	1.8µM*	0.56µM*
COc1ccc(/C=N/Nc2cc(C)nc(N3CCOCC3)n2)cc1	2.4µM*	.	.	3%	12%	19%
Cc1ccc2oc(-c3ccc(NC(=O)c4ccc5c(c4)OCO5)cc3)nc2c1	?	-10%	1%	13%	2%	14%
COc1ccccc1CNC(=O)CCn1c(=O)c2ccccc2n(CC(=O)Nc2ccc(C)cc2C)c1=O	0%	-4%	.	.	.	.
O=C(CCCN1C(=O)/C(=C/c2cccs2)SC1=S)Nc1cc([N+](=O)[O-])ccc1O	8%	.	.	-1%	-6%	0%
Cn1c(CNC(=O)c2ccco2)nnc1SCC(=O)Nc1c(F)cc(F)cc1Br	0%	-5%	3%	-2%	-1%	-1%
O=C(Nc1nc(COc2ccccc2)cs1)c1ccccc1F	27µM*	-43%	-5%	9%	8%	1%
Cc1cccc(Oc2ccccc2NC(=O)C2=COCCO2)c1	3%	.	.	0%	-5%	-6%
Cc1ccc(C(=O)n2cnc3ccccc32)cc1C	12µM*	.	.	0%	-2%	8%
O=C(Nc1ccc(Cl)cc1C(F)(F)F)c1ccc(Cl)cc1	0%	-18%	2%	6%	19%	?
Cn1cc(SCC(=O)N2CCOCC2)c2ccccc21	-6%	22%	-1%	?	16%	18%
O=C(CCc1ccccc1)N1CCCC(Nc2ccc(F)cc2)C1 (stereo unspecified)	1%	.	.	-2%	1%	0%
CCn1ncc(/C=N\NC(=O)c2csc3ccccc23)c1C	11µM*	23%	8%	?	-10%	-8%
COc1ccc(Nc2nnc(SCC(=O)N3CC(=O)Nc4ccccc43)s2)cc1	8.5µM*	.	.	-1%	14%	15%
COc1ccc(-c2ccc(-c3nnn(CC(C)=O)n3)cc2)cc1	?	?	-1%	7%	2.5µM*	1.6µM*
C=CCn1c(=NC(=O)c2cccc(N3C(=O)CCC3=O)c2)sc2cccc(OC)c21	?	.	.	-8%	1%	-3%
Clc1ccc(/C=C/c2ncc[nH]2)c(Cl)c1	2.4µM*	.	.	?	2.8µM*	2.8µM*
CN1CCN(c2ccc(NC(=O)c3cc4ccccc4o3)cc2)CC1	6µM*	.	.	10µM*	1.6µM*	3.5µM*
CC(C)CC(=O)N(Cc1ccccc1)S(=O)(=O)c1ccc2c(c1)oc(=O)n2C	-3%	4%	.	.	.	.
COc1ccc(NC(=O)/C(C#N)=C/c2ccc(-c3ccc(Cl)c(C(=O)O)c3)o2)cc1	0.48µM*	.	.	?	?	3.5µM*
COc1ccc(-c2cc(O)cc(O)c2)cc1	6.7µM*	?	-4%	6.5µM*	?	?
COc1ccc(-c2nnc(SCc3nc4ccccc4s3)n2C(C)C)cc1	?	29%	2%	?	25%	?
CNC(=S)N(CCCN(C)C)Cc1cc2cc3c(cc2[nH]c1=O)OCCO3	1%	.	.	4%	-1%	4%
CN(CC(=O)Nc1ncn[nH]1)S(=O)(=O)c1ccc(Cl)cc1	-1%	.	.	-15%	-5%	-2%
SMILES	FLuc modulator	SMN2 splice enh	KinaseGlo FLuc	ELG1 genotoxic	NPC1 prom act	Rab9 prom act
Cc1ccc(-c2cnn(-c3ccccc3)c2N)cc1	1.3µM*	.	.	?	0.45µM*	1.1µM*
O=C(Nc1nnc(/C=C/c2ccccc2)s1)c1ccco1	12µM*	.	.	4%	18%	22%
CCn1c(SCC(=O)NCc2ccco2)nc2ccccc2c1=O	-2%	.	-2%	0%	-6%	0%
CCN(CC)S(=O)(=O)c1cc(C(=O)OCC(=O)NC(=O)c2cccn2C)ccc1C	1%	-15%	-1%	-2%	-2%	2%
Cc1ccccc1OCc1nc2ccccc2[nH]1	4.8µM*	.	13µM*	?	?	1.8µM*
O=S(=O)(NCC(c1ccc2c(c1)OCO2)N1CCN(c2ccccc2)CC1)c1ccccc1 (stereo unspecified)	12%	.	.	-5%	-5%	0%
c1ccc2[nH]c(-c3ccncc3)nc2c1	?	.	-14%	5%	15%	19%
COc1ccc2nc(N3CCCC(C(=O)NCCCN4CCN(C)CC4)C3)sc2c1 (stereo unspecified)	17µM*	-2%	-7%	14%	0%	16%
NC(=S)Nc1nc2ccccc2s1	?	28%	0%	7%	11%	7%
CC(=O)Cc1nsc(NC(=O)c2ccccc2Cl)n1	-10%	17%	1%	9%	-1%	0%
Cc1c(/C(O)=C2\C(=O)C(=O)N(CCN(C)C)C2c2cccnc2)cnn1-c1ccccc1 (stereo unspecified)	2%	9%	3%	2%	2%	3%
Oc1[nH]c2ccccc2c1N=Nc1nc2ccccc2s1	1.3µM*	2.5µM*	-11%	0.46µM*	3.5µM*	1.1µM*
CN(C(=O)CC1C(=O)NCCN1Cc1ccc(F)c(F)c1)C1CCOCC1 (stereo unspecified)	0%	.	0%	0%	-4%	-3%
Cc1c(C(c2cccc(Br)c2)c2c(C)n(C)n(-c3ccccc3)c2=O)c(=O)n(-c2ccccc2)n1C	1%	.	.	2%	-4%	0%
Clc1ccc(OCCCN2CCCCC2)c(Br)c1	15µM*	?	-1%	9%	?	?
Cc1ccc(SCC(=O)N2N=CCC2c2ccccc2)cc1 (stereo unspecified)	?	-3%	2%	7%	-5%	21%
O=C(Nc1cccc(Br)c1)c1cc(S(=O)(=O)N2CCOCC2)cs1	-7%	.	.	-11%	0%	6%
COc1ccc(N2CCN(CCCNC(=O)c3c(C)nn(-c4ccc(F)cc4)c3-n3cccc3)CC2)cc1	-7%	.	.	.	.	.
CN(C)c1ccc(NC(=S)NC23CC4CC(CC(C4)C2)C3)cc1	12µM*	.	.	?	-2%	?
COc1cc(OC)cc(C(=O)NNC(=O)CCC(=O)c2cccs2)c1	1%	.	.	0%	3%	0%
Cc1cc(C(=O)OCC(=O)Nc2c(F)cccc2F)c(C)n1-c1ccccc1	11µM*	-6%	2%	16%	24%	25%
Cc1ccc2scc(N3CCN(c4cccc(C(F)(F)F)c4)CC3)c(=O)c2c1	-7%	.	.	.	.	.
